Experimental data from PubChem BioAssay AID686978 (National Center for Advancing Translational Sciences (NCATS), 2013).
Where “and” joins values, the source holds several entries; their conditions need not be identical. Equal values may be shown once. About 64,000 (15%) of roughly 420,000 compounds were called active. Another 27% or so got no clear call; they are omitted. Calls follow the shape of the dose curve; as a rule, active = well fitted inhibition curve with a large enough effect; inconclusive = small, poorly fitted or top-dose-only effect; inactive = flat fitted curve, though single readings scatter. Only a sample is shown. A structure can be active in one record and inactive in another.

Test: qHTS for Inhibitors of human tyrosyl-DNA phosphodiesterase 1 (TDP1): qHTS in cells in absence of CPT; also: nearly all actives have a fitted effect of over 55% in size
Details: DT40 Tdp1-/- hTDP1 cells, no CPT, ATP luminescence, 48 h; activity change, negative = growth inhibition: at 46.2 µM (top of the series)
Summary of the method: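 A cellular qHTS used chicken DT40 cells lacking endogenous Tdp1 but carrying stably transfected human TDP1. Compounds were applied without camptothecin, and cell growth kinetics were judged by ATP-dependent luminescence after ≥48 hr.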
% is scaled to controls: 0 for no effect and ±100 for the full control effect; potency is read from the fitted curve at half-maximal effect.

SMILES | activity change, negative = growth inhibition | Potency
S=C(Nc1cccc(Cl)c1)Nc1ccc2cn[nH]c2c1 | -3.53% (inactive) | –
COC(=O)COc1cccc2c(=O)n(CC(=O)NCCc3ccc(OC)c(OC)c3)ccc12 | -6.18% (inactive) | –
CCOC(=O)C1CCN(C(=O)C2CCN(S(=O)(=O)N3CCCC3)CC2)CC1 | -12.4% (inactive) | –
COc1ccc(C(=O)N(C)CC(O)c2ccccc2)cc1OC1CCN(C(C)=O)CC1 (stereo not given) | 18.6% (inactive) | –
COC(=O)C1=C(C)NC(=O)NC1/C=C/c1ccccc1 (stereo not given) | 1.29% (inactive) | –
CC(=O)OCC(=O)[C@@]1(O)CCC2C3CCC4=CC(=O)CC[C@@]4(C)[C@]3(F)C(O)C[C@]21C (stereo not given in full) | -2.28% (inactive) | –
Cc1ccc(NC(=O)COC(=O)CNC(=O)c2ccc(Cl)cc2Cl)cc1S(=O)(=O)N1CCOCC1 | 1.87% (inactive) | –
O=C(Nc1ccc2c(c1)OCO2)C1CC1(Cl)Cl (stereo not given) | – | inactive
CCOC(=O)C1(Cc2cccc(OC)c2)CCN(Cc2csc(C(C)=O)c2)CC1 | – | 13 µM (active)
O=C(COc1ccccc1F)NC1CC1 | -12.3% (inactive) | –
CC(=O)c1ccc(S(=O)(=O)NCCC(=O)N2CCN(c3ccccn3)CC2)cc1 | -23.6% (inactive) | –
CC(=O)O[C@]1(C(C)=O)CC[C@H]2[C@@H]3C=C(C)C4=CC(=O)CC[C@]4(C)[C@H]3CC[C@@]21C | – | inactive and 23.1 µM (active)
Cc1cc(C)cc(C(=O)NCCN2CCOCC2)c1 | -4.83% (inactive) | –
Cc1ccc(CNC(=O)CC2Sc3ccccc3NC2=O)cc1 (stereo not given) | -2.06% (inactive) | –
CCc1cc2c(NC(Cc3ccccc3)C(=O)O)ncnc2s1 (stereo not given) | 17.1% (inactive) | –
CCCC(=O)Nc1ccc(C(=O)N/N=C/c2ccc[nH]2)cc1 | -23.6% (inactive) | –
O=C(Nc1ccc(-c2ccc3nncn3n2)cc1)C1CCCCC1 | – | 16.4 µM (active)
CC(CCCc1ccccc1)NC(=O)c1nn(-c2ccc(Cl)cc2)nc1CO (stereo not given) | – | 20.6 µM (active)
COc1ccc(-c2noc(-c3ccc(N4CCN(c5ccccc5)CC4)c([N+](=O)[O-])c3)n2)cc1OC | – | 7.31 µM (active)
Cc1ccc(S(=O)(=O)N(Cc2cc3ccccc3[nH]c2=O)CC2CCCO2)cc1 (stereo not given) | -12.1% (inactive) | –
COC(=O)Cn1cc(C(=O)c2cccs2)c2ccccc21 | -9.78% (inactive) | –
COc1ccc(NC(=O)C(c2ccncc2)n2c(=O)c(-c3cc4ccccc4[nH]3)nc3ccccc32)cc1 (stereo not given) | – | 18.4 µM (active)
O=C(COc1ccccc1F)NNC(=O)c1ccc(N2CCCCC2)c([N+](=O)[O-])c1 | -82% (inactive) | –
COc1cccc2[nH]c(C(=O)NCCc3ccccc3)cc12 | -2.24% (inactive) | –
COc1ccc(NC(=O)CSCc2ccc([N+](=O)[O-])cc2)cc1OC | -29.2% (inactive) | –

SMILES | activity change, negative = growth inhibition | Potency
CCCN(c1ccc(C(C)C)cc1)S(=O)(=O)c1c(C)[nH]c(=O)[nH]c1=O | -9.18% (inactive) | –
CCN(CC)C(=O)C(=O)c1cn(CC(=O)NCc2ccc3c(c2)OCO3)c2ccccc12 | -6.26% (inactive) | –
COc1cc(NC(=O)COC(=O)CSc2ccc3ccccc3c2)c(C)cc1[N+](=O)[O-] | -20.6% (inactive) | –
CC(=O)C[C@@H]1OC[C@H](CO)N1S(=O)(=O)c1ccc(C)cc1 | 11% (inactive) | –
COC(=O)c1c(-c2ccsc2)oc2ccc(-c3cc(OC)c(OC)c(OC)c3)cc12 | – | 16.4 µM (active)
CCN(c1ccccc1)S(=O)(=O)c1cccc(C(=O)O)c1 | 11.1% (inactive) | –
Cc1sc2nc(COC(=O)C(NC(=O)c3ccc(Cl)cc3Cl)C(C)C)[nH]c(=O)c2c1C (stereo not given) | -16.1% (inactive) | –
COc1ccc(S(=O)(=O)N2CCOCC2)cc1C(=O)NC1CCCCC1 | -6.05% (inactive) | –
O=C(NNc1ncnc2c1cnn2-c1ccccc1)c1ccco1 | 3% (inactive) | –
O=[N+]([O-])c1cc(-c2nc(-c3ccccc3)no2)ccc1NCc1ccco1 | -21.4% (inactive) | –
CCOc1ccccc1C(=O)Nc1ccc2c(c1)N(C)C(=O)c1ccccc1S2 | – | 3.66 µM (active)
O=S(=O)(NCc1ccc2c(c1)OCO2)c1cccc2nsnc12 | 11.7% (inactive) | –
N/C(=N\OC(=O)c1ccc([N+](=O)[O-])cc1)c1ccccn1 | 6.67% (inactive) | –
O=C(CSc1nc(C2CC2)nc2ccccc12)Nc1ccc2c(c1)OCCO2 | – | 20.6 µM (active)
Cc1cc(=O)oc2cc(OCC(=O)N3CCN(c4ccc(F)cc4)CC3)c(Cl)cc12 | -7.04% (inactive) | –
CCc1ccc(NC(=O)Cn2ncn3c(cc4ccccc43)c2=O)cc1 | -18.2% (inactive) | –
Cc1ccccc1N1CCN(C2CCCN(C(=O)c3cn4c(C)cccc4n3)C2)CC1 (stereo not given) | – | 14.6 µM (active)
CC1CCCC(C)N1C(=O)COC(=O)COc1ccccc1C#N (stereo not given) | 14.7% (inactive) | –
CC(C)(CNC(=O)CNC(=O)C1CCCCC1)N1CCOCC1 | -16.2% (inactive) | –
CC1CCN(C2=NC(=O)/C(=C/c3cn[nH]c3-c3ccccc3)S2)CC1 | – | 14.6 µM (active)
O=C(C1CCCO1)N(c1ccc(F)cc1)C1C=CS(=O)(=O)C1 (stereo not given) | -14.6% (inactive) | –
C=CCOc1c2ccc(C(=O)N(CC)c3ccc(OC)cc3)cc2nn1C | -5.42% (inactive) | –
CCS(=O)(=O)N1CCN(C(=O)c2cccs2)CC1 | -11.3% (inactive) | –
Cc1cccc(C)c1OCC(O)CN1CCCCC1 (stereo not given) | 4.81% (inactive) | –
CC(=O)c1cccc(NC(=O)CN2C(=O)c3cccnc3Oc3ccc(Cl)cc32)c1 | – | 13 µM (active)
